Test systems include HCT-15 colon; HT29 colon; SNB-75 CNS; SNB-19 CNS; U251 CNS; PC-3 prostate; SK-MEL-5 melanoma; UACC-62 melanoma; LOX IMVI melanoma; SK-MEL-28 melanoma; SK-MEL-2 melanoma; EKVX NSCLC; SN12C renal; UO-31 renal; TK-10 renal; ACHN renal; CAKI-1 renal; CCRF-CEM leukemia; MOLT-4 leukemia; A498 renal.
What all share (assay): NCI-60 one-dose screen, 48 h (100 = growth as untreated, 0 = no growth, -100 = all killed)
Common to all, as to conditions: 10 µM unless noted

These results are taken from PubChem BioAssay (NCI).

“And” between values parts separate entries of the source, which are not always exact repeats. Equal entries are not always repeated. About 83,000 compounds went through this panel and 20% of them were active in at least one assay; those are over-represented in the sample as a whole.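 Cell lines were cultured in 96-well plates, exposed to a single compound concentration, and assessed for percent growth 48 hours later.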 The source made the active and inactive calls. How the source made its calls: active means growth percent below 10; inactive means the rest.

Consider `Cc1cccc(/C=C\C(=O)c2ccc(Cl)cc2)c1`, for which the growth was 89.5% (inactive) and 96.6% (inactive) with HCT-15 colon; 84.1% (inactive) and 90.9% (inactive) in the test on HT29 colon; 98.9% (inactive) and 115% (inactive) in the test on SNB-75 CNS; 91.6% (inactive) and 101% (inactive) in the test on SNB-19 CNS; 80.3% (inactive) and 98.9% (inactive) in the test on U251 CNS; 89.6% (inactive) and 83.7% (inactive) in the test with PC-3 prostate. Further, the growth was 108% (inactive) and 94.8% (inactive) in the test with SK-MEL-5 melanoma; 96.8% (inactive) and 103% (inactive) with UACC-62 melanoma; 89.2% (inactive) and 91.6% (inactive) with LOX IMVI melanoma; 106% (inactive) and 111% (inactive) in the test on SK-MEL-28 melanoma; 94.9% (inactive) and 100% (inactive) with SK-MEL-2 melanoma; 91.1% (inactive) and 94.3% (inactive) with EKVX NSCLC. The growth was 94.9% (inactive) and 97% (inactive) in the test on SN12C renal; 68.3% (inactive) and 86.1% (inactive) in the test on UO-31 renal; 75.5% (inactive) and 85.3% (inactive) in the test with TK-10 renal; 102% (inactive) and 105% (inactive) in the test on ACHN renal; 90.1% (inactive) and 85.1% (inactive) with CAKI-1 renal; 84.3% (inactive) and 68.8% (inactive) in the test with CCRF-CEM leukemia. The growth in the test with MOLT-4 leukemia is 90.2% (inactive) and 55% (inactive).

Take `O=C(CCc1ccc(O)cc1)N/N=C/c1cc(Br)ccc1O`: the growth with HCT-15 colon was 28.7% (inactive); in the test on HT29 colon, 98.4% (inactive); with SNB-75 CNS, 79.4% (inactive); in the test on SNB-19 CNS, 69.6% (inactive); in the test on U251 CNS it was 49.2% (inactive); with PC-3 prostate, 38.8% (inactive). Further, the growth with SK-MEL-5 melanoma was 45.3% (inactive); in the test with UACC-62 melanoma, 37.7% (inactive); in the test on LOX IMVI melanoma, 21.1% (inactive); in the test on SK-MEL-28 melanoma, 69.5% (inactive); with SK-MEL-2 melanoma it was 80.7% (inactive); in the test on EKVX NSCLC, 91% (inactive). Further, the growth is 19.5% (inactive) in the test with UO-31 renal; 88.9% (inactive) in the test on TK-10 renal; 27% (inactive) with ACHN renal; 18.7% (inactive) with CAKI-1 renal; 78.5% (inactive) in the test on A498 renal; 13.3% (inactive) with CCRF-CEM leukemia. Further, the growth in the test on MOLT-4 leukemia was 8.16% (active).

Turning to `CC(C)CNC(=O)c1ccccc1C(=O)NC1(C(=O)NCC(C)C)CCCC1`, the growth in the test with HCT-15 colon is 103% (inactive) and 106% (inactive); in the test on HT29 colon, 105% (inactive) and 104% (inactive); with SNB-75 CNS it was 87.9% (inactive) and 94.6% (inactive); in the test on SNB-19 CNS, 105% (inactive) and 108% (inactive); in the test with U251 CNS, 109% (inactive) and 105% (inactive); in the test on PC-3 prostate it was 97.9% (inactive) and 96.3% (inactive). Further, the growth in the test on SK-MEL-5 melanoma was 106% (inactive) and 115% (inactive); in the test on UACC-62 melanoma it was 103% (inactive) and 107% (inactive); in the test on LOX IMVI melanoma it was 90.4% (inactive) and 101% (inactive); in the test with SK-MEL-28 melanoma, 117% (inactive) and 115% (inactive); with SK-MEL-2 melanoma, 103% (inactive) and 100% (inactive); in the test on EKVX NSCLC, 96.7% (inactive) and 109% (inactive). Further, the growth in the test with SN12C renal was 99.8% (inactive) and 107% (inactive); in the test on UO-31 renal, 83.5% (inactive) and 86.1% (inactive); in the test with TK-10 renal, 111% (inactive) and 114% (inactive); with ACHN renal, 102% (inactive) and 104% (inactive); with CAKI-1 renal, 90.6% (inactive) and 98% (inactive); in the test with CCRF-CEM leukemia, 88.4% (inactive) and 104% (inactive). Moreover, the growth in the test on MOLT-4 leukemia is 102% (inactive) and 88.6% (inactive).

`Cn1c(=O)n(-c2ccc(C(C)(C)C#N)cc2)c2c3cc(-c4cnc5ccccc5c4)ccc3ncc21`: the growth with HCT-15 colon is 9.69% (active) and 14.5% (inactive); with HT29 colon, 4.74% (active) and -10.5% (active); in the test with SNB-75 CNS, -30.1% (active) and -24.4% (active); in the test on SNB-19 CNS, 14.9% (inactive) and 14.7% (inactive); with U251 CNS, 8.23% (active) and 8.1% (active); with PC-3 prostate, 13.2% (inactive) and -18% (active). Moreover, the growth in the test with SK-MEL-5 melanoma is -62.1% (active) and -89.1% (active); in the test with UACC-62 melanoma, -18.9% (active) and -20.3% (active); in the test with LOX IMVI melanoma, 1.14% (active) and 2.87% (active); with SK-MEL-28 melanoma, -1.82% (active) and 1.77% (active); with SK-MEL-2 melanoma it was -42.4% (active); in the test with EKVX NSCLC, 7.47% (active) and 2.62% (active). Also, the growth with SN12C renal is 15.6% (inactive) and 17.1% (inactive); in the test with UO-31 renal, -14.7% (active) and -16.6% (active); in the test with TK-10 renal, -27.5% (active) and -27.4% (active); in the test on ACHN renal, 5.22% (active) and 9.17% (active); in the test on CAKI-1 renal it was 5.77% (active) and -2.85% (active); in the test with CCRF-CEM leukemia it was 10.1% (inactive). Besides, the growth in the test with MOLT-4 leukemia is -5.74% (active) and -20.5% (active).

For `COc1cc(C(=O)c2ccc3c(c2)OCO3)cc(OC)c1OC`, the growth with HCT-15 colon was 15.6% (inactive) and 27.4% (inactive); in the test with HT29 colon, 5.54% (active) and -1.28% (active); with SNB-75 CNS, 0.967% (active) and -9.36% (active); in the test on SNB-19 CNS, 35.9% (inactive) and 43.1% (inactive); in the test on U251 CNS, 24.1% (inactive) and 16.2% (inactive); in the test with PC-3 prostate, 29.3% (inactive). The growth with SK-MEL-5 melanoma was 18.3% (inactive) and 8.01% (active); with UACC-62 melanoma, 42.4% (inactive) and 22.9% (inactive); with LOX IMVI melanoma, 24% (inactive) and 44% (inactive); in the test on SK-MEL-28 melanoma, 46.7% (inactive) and 43.2% (inactive); with SK-MEL-2 melanoma, 44.6% (inactive) and -28.3% (active); in the test with EKVX NSCLC, 55.7% (inactive) and 61.5% (inactive). Also, the growth in the test with SN12C renal was 47.1% (inactive) and 39.5% (inactive); with UO-31 renal, 16.2% (inactive) and 37.6% (inactive); in the test with TK-10 renal, 31.7% (inactive) and 27.3% (inactive); in the test with ACHN renal, 39.4% (inactive) and 48.1% (inactive); in the test on CAKI-1 renal it was 4.39% (active) and 24.7% (inactive); in the test on CCRF-CEM leukemia, 19.5% (inactive). The growth in the test on MOLT-4 leukemia was 40.7% (inactive) and 42.7% (inactive).
